Source: PubChem (Broad Institute)
NOMO-1 viab: STK33 inhibitor candidate reducing NOMO-1 cell viability | NOMO-1 AML viability, CellTiter-Glo luminescence, 72 h | inhibition, % (concentration not given with the values) | 37,000 compounds, 7.5% hits | AID 2330; in the data active = inhibition above about 80%; inconclusive = no clear call, values can overlap the other calls
Shh pathway inh: Sonic Hedgehog pathway inhibition; inhibition, % (test concentration not listed); 22,000 compounds, 2.1% hits; Shh-LIGHT2 Gli-luciferase reporter, 30 h; AID 2313;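 active = mean inhibition across valid replicates above about 65%, limit read from the data; inconclusive = mean under the limit, yet half or more replicates past it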;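 also: pathway switched on by Shh-conditioned medium diluted 1 in 25 in low serum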
PD-1 reversal: reversal of PD-1 mediated T-cell inhibition; AID 2316; 29,000 tested, under 10 active; activation, % (concentration not given with the values); primary human CD4 T cells, PD-L1 beads, CellTiter-Glo 96 h; call rule not given here;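 also: 0% = median vehicle wells and 100% = positive control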
An asterisk follows results filed as active; i = inactive; ? = inconclusive; · = no result shown. Sampled rows, rich in hits. Any-hit rate of the full collection: about 7.7%.

SMILES	NOMO-1 viab	Shh pathway inh	PD-1 reversal
COc1ccc(NC(=O)Nc2ccc3c(c2)C(=O)N([C@H](C)CO)C[C@H](C)[C@@H](CN(C)Cc2ccc(Cl)c(Cl)c2)O3)cc1	28	11	-1
C[C@@H]1CCCCO[C@@H](CN(C)C(=O)Nc2ccc(F)cc2)[C@@H](C)CN([C@H](C)CO)C(=O)c2cc(NS(=O)(=O)c3cn(C)cn3)ccc2O1	11	-8	0
CC1=C(C#N)C(C(F)(F)F)(C(F)(F)F)N=C(C2CCCCC2)N1	141*	105*	-2
Oc1ccc2oc3c(c2c1/C=N/N1CCCCC1)CCCC3	11	-44	2
Cc1ccc(S(=O)(=O)Nc2ccc3c(c2)CC(=O)N([C@H](C)CO)C[C@@H](C)[C@H](CN(C)Cc2ccccc2)O3)cc1	5	23	2
COc1ccc(S(=O)(=O)Nc2ccc3c(c2)C(=O)N([C@@H](C)CO)C[C@@H](C)[C@H](CN(C)Cc2ccc(C(=O)Nc4ccccc4N)cc2)O3)cc1	40	·	-1
C[C@H]1CN([C@@H](C)CO)C(=O)Cc2cc(NC(=O)Cc3ccccc3)ccc2O[C@@H]1CN(C)Cc1ccc(Oc2ccccc2)cc1	75	16	-1
C[C@H]1CN([C@@H](C)CO)C(=O)c2cccc(NC(=O)C3CC3)c2O[C@H]1CN(C)S(=O)(=O)c1ccc(F)cc1	16	2	·
Cc1cc(Cl)ccc1N(CC(=O)Nc1cc(Cl)cc(Cl)c1)S(C)(=O)=O	90*	·	-2
Cc1ccc(-c2nc3ccccc3s2)cc1NC(=O)COc1ccccc1C	30	·	0
Cn1c(SCC(=O)Nc2ccc(Cl)cc2)nc2sc3c(c2c1=O)CCCC3	2	·	3
O=C(c1ccccc1)c1cc(Br)ccc1NC(=O)C1CC=CCC1C(=O)O (configuration not stated)	13	·	3
O=C(O)Cc1ccc(NC(=O)CN2C(=O)c3ccccc3C2=O)cc1	28	·	2
N#C/C(=C\c1ccc(O)c(O)c1)C(=O)NCCCNC(=O)/C(C#N)=C/c1ccc(O)c(O)c1	31	-9	-2
C[C@@H]1CN([C@H](C)CO)C(=O)c2cccc(NC(=O)C3CCOCC3)c2O[C@H]1CN(C)Cc1ccc(Cl)c(Cl)c1	30	70*	-4
O=C(COc1ccc(S(=O)(=O)N2CCCC2)cc1Cl)Nc1ccc2c(c1)OCCO2	21	·	1
CSc1ccccc1NC(=O)C(C)N(c1ccccc1)S(C)(=O)=O (configuration not stated)	7	·	-1
COC(=O)COc1ccc(C2NC(=S)NC(C)=C2C(=O)OC)cc1 (configuration not stated)	89*	·	·
C[C@@H]1CN([C@H](C)CO)C(=O)Cc2cc(NS(=O)(=O)c3ccc(F)cc3)ccc2O[C@H]1CN(C)Cc1ccc(Oc2ccccc2)cc1	127*	50	-9
Cc1oc2c(c1C(=O)NCCc1ccccc1)C(=O)c1ccccc1C2=O	32	-17	0
COC(=O)c1ccccc1NC(=O)CSc1nnc(-c2cc3cccc(OC)c3o2)n1C	28	·	-1
CCC1(C)Cc2ccccc2-c2nc3[nH]nc(SCC(=O)Nc4ccc(OC)c(Cl)c4)n3c(=O)c21 (configuration not stated)	-3	·	0
C[C@H]1CN([C@@H](C)CO)C(=O)Cc2cc(NC(=O)Nc3ccc(F)cc3)ccc2O[C@@H]1CN(C)S(=O)(=O)c1ccc(Cl)cc1	0	-20	1
O=c1c2c3c(sc2[nH]c(=S)n1Cc1ccccc1)CCC3	34	·	0
CS(=NC(=O)Nc1ccc(Cl)cc1)c1sc(Cl)c2c1C(=O)CCC2 (configuration not stated)	116*	53	-2
SMILES	NOMO-1 viab	Shh pathway inh	PD-1 reversal
Cn1c(SCC(=O)N2CCc3ccccc32)nnc1-c1ccc(NC(=O)c2ccc(F)cc2)cc1	33	·	·
NC(=O)COc1ccc(Br)cc1C1C2=C(CCCC2=O)NC2=C1C(=O)CCC2	18	·	1
C[C@H]1CN([C@@H](C)CO)C(=O)c2cc(NC(=O)Nc3ccc(C(F)(F)F)cc3)ccc2O[C@H]1CN(C)C(=O)Nc1ccc(F)cc1	76	8	0
Cc1ccccc1NC(=O)CN(c1ccc(Cl)c(Cl)c1)S(C)(=O)=O	26	·	1
O=C(Nc1ccc(I)cc1C(=O)NCCN1CCOCC1)c1cccnc1	18	·	0
COc1ccc(NC(=O)Nc2cccc3c2O[C@@H](CN(C)Cc2ccc(C(F)(F)F)cc2)[C@H](C)CN([C@H](C)CO)C3=O)cc1	84*	-8	-3
C[C@@H]1CN([C@@H](C)CO)C(=O)Cc2cc(NC(=O)CCCCCC(=O)Nc3ccccc3N)ccc2O[C@@H]1CN(C)Cc1ccc(-c2ccccc2)cc1	142*	·	1
C[C@H](CO)N1C[C@H](C)[C@H](CN(C)Cc2ccc(C(=O)Nc3ccccc3N)cc2)Oc2ccc(NS(=O)(=O)c3ccc(F)cc3)cc2C1=O	109*	·	-2
CN(CC(=O)Nc1ccccc1C(C)(C)C)S(=O)(=O)c1ccc(Cl)cc1	20	·	0
Cc1ccc(NC(=O)Cn2nc(-c3ccc(C)c(S(=O)(=O)N(C)C)c3)c3ccccc3c2=O)cc1	0	·	·
C[C@@H]1CN([C@H](C)CO)C(=O)c2cccc(NC(=O)Nc3ccc(C(F)(F)F)cc3)c2O[C@@H]1CN(C)Cc1ccc(C(F)(F)F)cc1	111*	33	-3
CC1OC(OC2C(O)C(CO)OC(O[C@H]3CC[C@@]4(C)C(CC[C@]5(C)C4CC=C4C6CC(C)(C)CC[C@]6(C(=O)OC6OCC(OC7OCC(O)C(O)C7O)C(O)C6O)CC[C@]45C)C3(C)C)C2O)C(O)C(OC2OCC(O)(CO)C2O)C1O (some centres not stated)	122*	40	-14
O=C(NCC[n+]1ccc2ccccc2c1)c1ccccc1	44	-26	0
Cc1ccc(S(=O)(=O)N(C)C[C@H]2Oc3ccc(NC(=O)NC4CCCCC4)cc3CC(=O)N([C@H](C)CO)C[C@H]2C)cc1	22	18	·
CCN(CC)CCCC(C)Nc1c2ccc(Cl)cc2nc2ccc(OC)cc12 (configuration not stated)	114*	-6	·
C[C@@H]1CN([C@@H](C)CO)C(=O)Cc2cc(NC(=O)Nc3ccc(C(F)(F)F)cc3)ccc2O[C@@H]1CN(C)C	48	1	·
Cc1cc(C)c(Cn2nc(C(C)(C)C)cc2C(=O)NN2CCOCC2)c(C)c1	25	-27	4
O=C(CCS(=O)(=O)c1nc(-c2ccccc2)cc(C(F)(F)F)n1)Nc1ccc(Cl)cc1Cl	126*	·	-16
O=C(CSc1ncnc2sc(-c3ccccc3)cc12)Nc1ccccc1C(F)(F)F	50	·	-3
COc1ccc(NC(=O)c2ccc(-c3ccc(-c4noc(C)n4)cc3C)cc2)cc1OCCN(C)C	115*	?	·
CCc1cc(Br)cc(C)c1NC(=O)CSc1nnc(-c2ccncc2)n1-c1ccccc1	28	·	-2
CCCCc1c(-c2ccc(O)cc2)[nH]c2nccnc12	83*	-15	-3
C[C@H](CO)N1C[C@H](C)[C@@H](CN(C)C(=O)Nc2ccc(C(F)(F)F)cc2)Oc2c(NC(=O)Nc3ccccc3)cccc2C1=O	13	-36	-2
